An excerpt weighted towards active compounds, which were near 2.2% of everything screened.
HTR5A ag – activates human HTR5A in OPRM1-OPRD1 agonist counter-screen | P47898 | HTR5A agonist assay, luminescence, cell-based | activation, % at 9.3 µM | actives 0.61% (n = 340,000) | AID 504692; in the data active means activation mostly above about 9.5%, no sharp cut-off; inactive means mostly below about 7.6%;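 further: 0% = cells with vehicle only and 100% = reference agonist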
Target sequence (P47898 whole entry, looked up): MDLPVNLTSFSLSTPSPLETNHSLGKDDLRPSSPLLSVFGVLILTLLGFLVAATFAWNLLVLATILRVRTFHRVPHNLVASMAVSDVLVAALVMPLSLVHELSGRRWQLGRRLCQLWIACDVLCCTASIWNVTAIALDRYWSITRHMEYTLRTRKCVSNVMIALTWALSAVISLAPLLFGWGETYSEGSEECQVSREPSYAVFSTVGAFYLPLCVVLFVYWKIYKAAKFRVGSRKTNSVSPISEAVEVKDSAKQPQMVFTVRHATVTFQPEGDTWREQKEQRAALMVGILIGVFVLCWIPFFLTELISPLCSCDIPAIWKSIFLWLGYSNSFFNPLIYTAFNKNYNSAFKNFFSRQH
sPLA2-III inh – Inhibits HGIII-sPLA2 liposome hydrolysis, primary screen | Q9NZ20 | QFRET BODIPY PC-A2 liposome hydrolysis, fluorescence | inhibition, % at 12.2 µM | actives 0.56% (n = 370,000) | AID 743126;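 active means inhibition above mean plus 3 SD of compounds lying within the high and low control bounds, cut at about 19% in these data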;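 further: 0% = median of test compound wells and 100% = no enzyme DMSO wells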
OPRM1-OPRD1 inv – inverse agonists of human mu-delta opioid receptor heterodimerization | P35372+P41143 | inhibition, % at 9.3 µM | actives 0.21% (n = 340,000) | cell-based MOR-DOR heterodimer luminescence, inverse agonism; in the data active means inhibition above about 22%, passing the limit was not always enough;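 further: 0% = cells with DMSO and 100% = wells without cells with DMSO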
OPRM1-OPRD1 ag – OPRM1-OPRD1 heterodimerization agonism; cells, luminescence; activation, % at 9.3 µM; actives 0.3% (n = 340,000); in the data active means activation above about 18%;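 further: 0% = vehicle-treated cells and 100% = reference agonist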
HTR5A inv ag – HTR5A inverse agonism, opioid heterodimer counter-screen; P47898; actives 0.083% (n = 340,000); HTR5A cell line, luminescence; inhibition, % at 9.3 µM; in the data active means inhibition mostly above about 23%, no sharp cut-off; inactive means mostly below about 18%;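 further: 0% = cells with DMSO and 100% = no-cell wells with DMSO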
HTR2A ag – activates the mouse 5-HT2A serotonin receptor | actives 0.66% (n = 360,000) | activation, % at 7.6 µM | CHO-K1 mHTR2A beta-arrestin complementation, luminescence; percent of 30 µM serotonin response | P35363;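 active means activation above a run cutoff, the mean activation of all tested compounds plus 3 SD, cut at about 14% in these data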;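 further: 0% = plate median of compound wells and 100% = 30 µM serotonin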
OPRM1 ag – activates human mu opioid receptor in HTR2A counterscreen | shares compounds with HTR2A ag | U2OS OPRM1 beta-arrestin PathHunter, luminescence; DMSO 0%, DAMGO 9.3 µM 100% | activation, % at 9.3 µM | actives 5.3% (n = 2,300) | AID 624380;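 active means mean activation above the mean of DMSO-only wells plus 3 SD, cut at about 0.5% in these data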
HTR2A ag conf – confirmation of mouse HTR2A serotonin receptor agonists. shares compounds with HTR2A ag. AID 624381. CHO-K1 PathHunter beta-arrestin recruitment, luminescence; DMSO 0%, 30 µM serotonin 100%. actives 19% (n = 2,300). activation, % at 7.6 µM;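 active means mean activation across triplicates above the hit threshold derived in the original primary screen, cut at about 15% in these data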
* = called active by the depositor; nt = no result shown.

SMILES	HTR5A ag	sPLA2-III inh	OPRM1-OPRD1 inv	OPRM1-OPRD1 ag	HTR5A inv ag	HTR2A ag	OPRM1 ag	HTR2A ag conf
Cc1ccc(-c2ccc(/C=C3\SC(N4CCOCC4)=NC3=O)o2)cc1	9	1	-13	3	-10	15*	0	39*
CCCC(=O)OC12CCCN(C1)/C(=C/c1ccc(Cl)cc1)C2 (stereo not given)	nt	1	nt	nt	nt	nt	nt	nt
C=C(C)c1cccc(C(C)(C)NC(=O)N2CCCCC2CC)c1 (stereo not given)	2	0	-11	2	-11	53*	-1	17*
CCN(CC(=O)NC1CC1)S(=O)(=O)c1ccc(C)cc1	3	2	0	0	7	15*	-1	-5
CC(C)(C)NC(=O)N1CCN(c2nc(-c3ccccc3)ns2)CC1	5	-6	4	-1	-5	16*	0	-2
CC(=O)Nc1ccc(SCCN2CC[C@@H](C)CCC2=O)cc1	3	5	-7	1	-7	7	nt	nt
CCOC(=O)CSc1ccc(S(=O)(=O)N(CC)CC)cc1[N+](=O)[O-]	6	-16	-5	1	-14	17*	-1	-4
CS(=O)(=O)N[C@@H]1C[C@@H]2O[C@@H](CO)CC[C@@H]2O[C@@H]1CCc1ccc(-c2ccccc2F)cc1	nt	-19	nt	nt	nt	nt	nt	nt
COc1ccc(CN2CCN(C(=O)c3ccco3)CC2)cc1	3	9	-17	4	-7	25*	-1	103*
COC(=O)CSc1ccc(S(=O)(=O)N2CCC(C)CC2)cc1[N+](=O)[O-]	4	-3	-47	7	0	17*	0	-4
O=C(C1CCC1)N1CCc2cc(S(=O)(=O)NCCN3CCN(c4ccccc4F)CC3)ccc21	5	-19	-9	2	-18	15*	0	54*
OCC1(Cc2ccc(Cl)cc2)CCN(CC2CC=CCC2)CC1 (stereo not given)	-4	-6	-22	4	10	15*	0	14
COc1cccc(-c2nc(NC3CCCC3)c3ccccc3n2)c1O	-3	-31	-10	2	12	78*	0	81*
Nc1nc(CN2CCN(c3cccc(Cl)c3)CC2)nc(N2CCCc3ccccc32)n1	1	-6	-22	4	-2	24*	0	77*
COc1ccc(-c2cc(-c3nc4ccccn4c3NCc3ccccc3)ccc2OC)cc1	13	7	-44	8	-58	33*	1.4*	29*
Cc1cccc(N2C(=O)CS/C2=N\NC(=O)c2ccc(Br)cc2)c1C	-1	-1	6	-1	-15	15*	-1	-1
COc1ccc(COCC(O)CN2CCc3ccccc3C2)cc1OC (stereo not given)	3	-4	1	0	-23	21*	0	4
O=C(CCS(=O)(=O)c1ccccc1)Nc1nc2c(s1)COc1ccccc1-2	1	-16	0	0	-36	22*	0	-5
O=C(NCc1ccccc1Cl)C1CCCN(c2nc3ccccc3o2)C1 (stereo not given)	nt	2	nt	nt	nt	nt	nt	nt
CN(C)C(CNS(=O)(=O)c1ccc(F)cc1)c1cccnc1 (stereo not given)	-4	14	10	-2	-4	-1	nt	nt
CC(C)(C)NC(=O)COc1ccc(CNCc2ccccn2)cc1	-2	3	1	0	1	15*	-1	-3
c1cnc(SCC2CCCCC2)c(-c2nc3ccccc3[nH]2)c1	nt	-5	nt	nt	nt	nt	nt	nt
CCC(C)Oc1nc2c(c(=O)n(C)c(=O)n2C)n1C (stereo not given)	-1	7	1	0	3	17*	-1	-2
NC(=O)C1CCN(c2nc(-c3ccc4c(c3)OCCCO4)cs2)CC1	nt	1	nt	nt	nt	nt	nt	nt
CC(C)(C)NC(=O)C(c1cc2ccccc2o1)n1c(=O)c(-c2ccco2)nc2ccccc21 (stereo not given)	nt	9	nt	nt	nt	16*	-1	-4
SMILES	HTR5A ag	sPLA2-III inh	OPRM1-OPRD1 inv	OPRM1-OPRD1 ag	HTR5A inv ag	HTR2A ag	OPRM1 ag	HTR2A ag conf
Cc1cc(=O)[nH]c(SCC(=O)Nc2ccc(F)c([N+](=O)[O-])c2)n1	-3	0	-2	0	10	28*	0	-2
Cc1cccc(OCC(O)CN2CCN(c3ccccn3)CC2)c1C (stereo not given)	-7	3	-2	0	25	19*	-1	40*
C#CCN1CC(N(C)CCOC(=O)CC2C=CCC2)CS1(=O)=O (stereo not given)	nt	7	nt	nt	nt	nt	nt	nt
CCc1ccc(S(=O)(=O)/N=C2\C=C(NS(=O)(=O)c3ccccc3)C(=O)c3ccccc32)cc1	-5	1	26	-6	19	-5	nt	nt
COc1cc(OC)cc(C(=O)Oc2ccc(/C=N/Nc3nc4ccccc4s3)cc2OC)c1	5	9	-15	3	-43	22*	0	-2
CC(=O)Nc1c(C)ccc(CNC(=O)COc2ccc(F)cc2)c1C	-2	-4	4	-1	7	-1	nt	nt
O=C(Cc1ccccc1)NNC1CC(=O)N(c2ccccc2)C1=O (stereo not given)	-6	3	16	-3	15	2	nt	nt
CC1=C(C(=O)N2CCCCCC2)CC(CC(=O)NC2CCCC2)C(=O)N1Cc1ccc(C(C)(C)C)cc1 (stereo not given)	nt	-8	nt	nt	nt	15*	-1	-2
CN(C)C=Nc1nc2c(Br)ccc(Br)c2cc1C(=O)NCC(C)(C)C	nt	2	nt	nt	nt	nt	nt	nt
CCC(C)N1CC(O)=C(c2nc3ccccc3[nH]2)C1=N (stereo not given)	2	14	19	-3	7	-4	nt	nt
CC(=O)Nc1ccc(SCCN2CC[C@@H](O)CCC2=O)cc1	2	8	5	-1	-5	30*	-1	-4
Cc1nn(-c2ccccc2)c(Cl)c1C(=O)NCC(=O)O	-1	-2	-2	0	-9	4	nt	nt
O=C(c1ccc(-n2cncn2)c([N+](=O)[O-])c1)N1CCN(S(=O)(=O)c2c(F)cccc2F)CC1	0	-4	-3	0	25	16*	0	-3
Cc1nc2cc(-c3ccc(Br)cc3)[nH]n2c(=O)c1Cl	-2	-8	5	-1	8	18*	-1	-3
CCc1nc2c(OCc3ccccc3)cccn2c1N(C)C(=O)c1ccc2c(c1)OCO2	nt	-1	nt	nt	nt	14*	0	-6
CC(C)NC(=O)N[C@H]1C[C@@H]2O[C@H](CO)CC[C@@H]2O[C@@H]1CCc1ccc(-c2ccc(F)cc2)cc1	nt	-9	nt	nt	nt	nt	nt	nt
CC(=O)Nc1ccc(C(=S)NCC2(N(C)C)CCCCC2)cc1	0	0	8	-2	-1	-5	nt	nt
Cc1noc(C)c1S(=O)(=O)NCc1ccc2c(c1)OCO2	-2	3	6	-1	-30	32*	-1	-5
